Records with an inconclusive call do not appear. Activity calls are given as the source filed them. Calls follow the shape of the dose curve; as a rule, active = well fitted inhibition curve with a large enough effect; inconclusive = small, poorly fitted or top-dose-only effect; inactive = flat fitted curve, though single readings scatter.
Tests used:
NIH3T3 [1] = experiment: Cytotoxic Profiling of Annotated Libraries Using Quantitative High-Throughput Screening (AID 1296008); conditions: Five cell lines viability, CellTiter-Glo ATP luminescence, 48-72 h; max response: stronger effect = lower value
How it was run: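 Compounds were pin-transferred onto cells and incubated 48 or 72 hr at 37 degree Celsius, 95% humidity. CellTiter-Glo was added, plates sat 10 min at room temperature, then ATP-coupled luminescence was imaged as the viability read-out.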

CRL-7250 = normal cell line; experiment: qHTS assay to identify novel small-molecules to repurpose for Merkel cell carcinoma treatment (AID 1296009); conditions: MCC and control cell lines, CellTiter-Glo viability, 72 h; at 44.8 µM (top of the series) unless noted
How it was run: (§1)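 Luminescence from CellTiter-Glo, read 10 min after addition at room temperature, reported viability following a 72 hr, 37 degree celsius treatment with NPC or MIPE compounds in titration; values normalized to plate controls.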

MCC-13 = experiment: as above; conditions: MCC and control cell lines, CellTiter-Glo viability, 72 h; series mostly up to 46 µM
How it was run: as §1

MCC-26 = experiment: as above; conditions: MCC and control cell lines, CellTiter-Glo viability, 72 h; series mostly up to 46 µM
How it was run: as §1

UISO = experiment: as above; conditions: MCC and control cell lines, CellTiter-Glo viability, 72 h; series mostly up to 46 µM
How it was run: as §1

HEK293T = experiment: as above; conditions: MCC and control cell lines, CellTiter-Glo viability, 72 h; at 44.8 µM (top of the series) unless noted
How it was run: as §1

MKL-1 = experiment: as above; conditions: MCC and control cell lines, CellTiter-Glo viability, 72 h; series mostly up to 46 µM
How it was run: as §1

MKL-2 = experiment: as above; conditions: MCC and control cell lines, CellTiter-Glo viability, 72 h; series mostly up to 46 µM
How it was run: as §1

NIH3T3 [2] = experiment: as above; conditions: MCC and control cell lines, CellTiter-Glo viability, 72 h; at 44.8 µM (top of the series) unless noted
How it was run: as §1

HACAT = experiment: as above; conditions: MCC and control cell lines, CellTiter-Glo viability, 72 h; at 44.8 µM (top of the series) unless noted
How it was run: as §1
% is scaled to controls: 0 for no effect and ±100 for the full control effect.
Also: nearly all actives have a fitted effect of over 60% in size.

CC(C)N[C@@H]1CCn2c(=O)[nH]c3cccc(c32)[C@@H]1O
inactive: max response (NIH3T3 [1]) -1.8% | outcome (CRL-7250) | Potency (MCC-13) | Potency (MCC-26) | Potency (UISO)

O=S(=O)(F)Cc1ccccc1
inactive: max response (NIH3T3 [1]) 3.32% | outcome (CRL-7250) | outcome (HEK293T) | Potency (MCC-13) | Potency (MCC-26) | Potency (MKL-1) | Potency (MKL-2) | Potency (UISO)

CN1CCN(c2ccc([N+](=O)[O-])c3no[n+]([O-])c23)CC1
inactive: max response (NIH3T3 [1]) 0.637% | outcome (NIH3T3 [1]) | Potency (MCC-13) | Potency (MCC-26) | Potency (MKL-1) | outcome (NIH3T3 [2]) | Potency (UISO)

COC(=O)[C@@H](N)CCCN=C(N)N[N+](=O)[O-]
inactive: max response (NIH3T3 [1]) 1.58% | outcome (CRL-7250) | Potency (MCC-13) | Potency (MCC-26) | Potency (MKL-1) | Potency (MKL-2) | Potency (UISO)

COc1ccc2c(c1)CN(C)CC2c1ccc(Cl)c(Cl)c1 (configuration not stated)
inactive: max response (NIH3T3 [1]) -1.98% | outcome (CRL-7250) | outcome (HACAT) | Potency (MCC-13) | Potency (MCC-26) | Potency (MKL-1) | Potency (UISO)

CCN(CC)C(=O)c1ccc(C2=CC3(CCNCC3)Oc3cccc(O)c32)cc1
inactive: max response (NIH3T3 [1]) 0.128% | outcome (NIH3T3 [1]) | outcome (HACAT) | Potency (MCC-13) | Potency (MCC-26) | Potency (MKL-1) | Potency (MKL-2) | outcome (NIH3T3 [2]) | Potency (UISO)

COC1=C[C@@H]2[C@@H]3Cc4ccc(OC)c(O)c4[C@]2(CCN3C)CC1=O
inactive: outcome (NIH3T3 [1]) | outcome (CRL-7250) | outcome (HACAT) | Potency (MCC-13) | Potency (MCC-26) | Potency (MKL-1) | Potency (MKL-2) | outcome (NIH3T3 [2]) | Potency (UISO)

Clc1ccccc1C(c1ccccc1)(c1ccccc1)n1cccn1
inactive: outcome (NIH3T3 [1]) | outcome (CRL-7250) | Potency (MCC-13) | Potency (MCC-26) | Potency (MKL-1) | Potency (MKL-2) | outcome (NIH3T3 [2]) | Potency (UISO)

C1CCC(NC2CCCCC2)CC1
inactive: max response (NIH3T3 [1]) -2.97% | outcome (CRL-7250) | Potency (MCC-13) | Potency (MCC-26) | Potency (MKL-1) | Potency (MKL-2) | Potency (UISO)
